Values joined by “and” are separate entries in the source; they are usually repeats but may differ in a detail not shown here. Identical values can stand only once. Active and inactive are the calls of the source. Rule for the calls: active = hit-call score of the fitted dose curve at least 0.9, where 1 is the maximum; inactive = score below 0.9.
System: not listed separately
Assay: CCTE_Padilla_ZF_Score.Any: CCTE's 144 Hour Post-fertilization zebrafish Assay Score for Any Mortality or Malformation, Padilla Lab (AID 2284416)
How it was run: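 Wild-type zebrafish embryos with chorions, one per well in 10% Hanks' from 6–8 hpf, dosed in sealed plates at 26 C, 14:10 h light:dark; rinsed at 5 dpf; blinded scoring at 6 dpf for death or malformation, versus DMSO.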

SMILES	AC50	outcome
NS(=O)(=O)C(F)(F)C(F)(F)C(F)(F)C(F)(F)C(F)(F)C(F)(F)C(F)(F)C(F)(F)F	0.747 µM (active)	–
O=C(O)C(F)(F)C(F)(F)C(F)(F)C(F)(F)C(F)(F)C(F)(F)C(F)(F)C(F)(F)C(F)(F)F	10.7 µM (active)	–
O=C(O)C(F)(F)C(F)(F)C(F)(F)C(F)(F)C(F)(F)C(F)(F)C(F)(F)C(F)(F)F	29.1 µM (active)	–
O=S(=O)(O)C(F)(F)C(F)(F)C(F)(F)C(F)(F)F	–	inactive
O=C(O)C(F)(F)C(F)(F)C(F)(F)C(F)(F)C(F)(F)F	–	inactive
O=S(=O)(O)C(F)(F)C(F)(F)C(F)(F)C(F)(F)C(F)(F)C(F)(F)F	36.4 µM (active) and 34.4 µM (active)	–

System: TTR (gene 7276)
Assay: CCTE_GLTED_hTTR_0.125uM: CCTE's human Transthyretin (hTTR) Inhibition Assay, with 0.125uM TTR, Great Lakes Toxicology and Ecology Division (GLTED) Lab (AID 2284431);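 note: hits lower the fluorescence signal relative to DMSO baseline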
How it was run: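 Probe-displacement format: chemicals competing for the T4 site release ANSA from 0.125uM TTR during a 2 h incubation, measured by fluorescence at 380 excitation and 475 emission.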

SMILES	AC50
CCC(C)c1cc([N+](=O)[O-])cc([N+](=O)[O-])c1O (configuration not stated)	0.0883 µM (active)
Cc1cc(-c2ccc(N)c(C)c2)ccc1N	92.7 nM (active) and 178 nM (active)
Clc1ccc(C(Cl)(Cl)Cl)cc1	1.04 µM (active)
CC(c1ccc(O)cc1)(c1ccc(O)cc1)c1ccc(O)cc1	1.48 µM (active)
CCCCCCCCCc1ccc(O)cc1	3.03 µM (active)
NS(=O)(=O)C(F)(F)C(F)(F)C(F)(F)C(F)(F)C(F)(F)C(F)(F)C(F)(F)C(F)(F)F	0.683 µM (active)
CCC(C)(c1ccc(O)cc1)c1ccc(O)cc1	9.26 µM (active)
Oc1ccc(C(c2ccc(O)cc2)(C(F)(F)F)C(F)(F)F)cc1	2.53 µM (active)
Cc1cc(O)ccc1Cl	20.5 µM (active)
O=C(O)C(F)(F)C(F)(F)C(F)(F)C(F)(F)C(F)(F)C(F)(F)C(F)(F)C(F)(F)C(F)(F)F	0.646 µM (active)
O=C(O)C(F)(F)C(F)(F)C(F)(F)C(F)(F)C(F)(F)C(F)(F)C(F)(F)C(F)(F)F	0.21 µM (active)
O=S(=O)(O)C(F)(F)C(F)(F)C(F)(F)C(F)(F)F	2.08 µM (active)
O=C(O)C(F)(F)C(F)(F)C(F)(F)C(F)(F)C(F)(F)F	1.92 µM (active)
O=NN(c1ccccc1)c1ccccc1	14.2 µM (active)
CC(C)(c1ccccc1)c1ccc(O)cc1	0.888 µM (active)
O=S(=O)(O)C(F)(F)C(F)(F)C(F)(F)C(F)(F)C(F)(F)C(F)(F)F	0.0856 µM (active)

— PubChem BioAssay (EPA / NIEHS)
